Reference: PubChem BioAssay (NCI)
About 83,000 compounds went through this panel and 20% of them were active in at least one assay; those are over-represented in the sample as a whole.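 The endpoint reported here, percent growth, reads 100 for growth as untreated, 0 for no net growth and -100 for all cells dead.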 A number with no mark means an inactive call. Calls of active or inactive are those of the source. How the source made its calls: active means growth percent below 10; inactive means the rest.

Tests used:
Assay in all cases: NCI-60 one-dose screen, 48 h (100 = growth as untreated, 0 = no growth, -100 = all killed)
NCI-H23 lung = details: 10 µM unless noted
NCI-H226 lung = details: 10 µM unless noted
NCI-H322M lung = details: 10 µM unless noted
HOP-62 NSCLC = details: 10 µM unless noted
NCI-H460 lung = details: 10 µM unless noted
786-0 renal = details: 10 µM unless noted
COLO 205 colon = details: 10 µM unless noted
HOP-92 NSCLC = details: 10 µM unless noted
NCI-H522 lung = details: 10 µM
A549/ATCC NSCLC = details: 10 µM unless noted

Row | Compound | growth (NCI-H23 lung) | growth (NCI-H226 lung) [%] | growth (NCI-H322M lung) | growth (HOP-62 NSCLC) | growth (NCI-H460 lung) | growth (786-0 renal) | growth (COLO 205 colon) | growth (HOP-92 NSCLC) | growth (NCI-H522 lung) | growth (A549/ATCC NSCLC)
1 | C(=C1c2ccccc2-c2ccccc21)c1ccncc1 | 58.5% | 86.8 | 80.1% | 56.3% | 33.7% | 58.2% | 49.4% | – | – | –
2 | Cc1ccc(-c2csc(N)n2)cc1 | 102% | 97.4 | 107% | – | 102% | 98.3% | 115% | 70.7% | 98.8% | –
3 | COc1ccc2c(c1)CC/C(=C\c1ccc(OCC(=O)Nc3nc4ccccc4s3)cc1)C2=O | 79.5% | 90.4 | 98.6% | – | 113% | 92.3% | 122% | 61.1% | 85.4% | –
4 | O=C(N/N=C/c1cccc([N+](=O)[O-])c1)c1ccc(Br)o1 | 102% | 109 | 105% | – | 114% | 92.5% | 97.9% | 85.7% | 85.7% | –
5 | CCN(CC)CCCCCCCNc1c2ccc(Cl)cc2nc2ccc(OC)cc12 | – | – | -35% (active) | – | – | – | – | – | – | –
6 | CN(C)c1ccc(-c2nc3ncc(Br)cc3o2)cc1 | 87.5% | – | 90.2% | 91.9% | 109% | 86.5% | 81.3% | 61.8% | – | 103%
7 | CC(=O)c1nn(-c2ccccc2)c(=Nc2ccccc2)cc1C | 107% | – | 103% | 91.7% | 101% | 107% | 109% | – | – | 99.7%
8 | COc1ccc2cc(C3=CC(=O)CCC3)ccc2c1 | 91.8% | – | 93.6% | 112% | 110% | 90.5% | 99.9% | 83.5% | – | 82.6%
9 | CC(=O)N1N=C(c2ccc3c(c2)OCO3)CC1c1c(C)nn(-c2ccccc2)c1N(C)Cc1ccccc1 (configuration not stated) | 86.9% | – | 89.6% | 77.1% | 79.1% | 85.5% | 79.3% | 46.1% | – | 50.6%
10 | N#CC1c2ccccc2C=CN1C(=O)N(c1ccccc1)c1ccccc1 (configuration not stated) | 66.6% | – | – | 101% | 101% | 95.5% | -41.6% (active) | 45.6% | – | 91.4%
11 | COc1cc(/C=C2\CN(C)CC3=C2Nc2nc(SC)[nH]c(=O)c2C3c2cc(OC)c(OC)c(OC)c2)cc(OC)c1OC (configuration not stated) | 49.4% | – | 86.7% | 69.8% | 10.1% | 67.4% | 31.2% | 82.7% | 37.8% | –
12 | O=Nc1c2cccnc2n2nnc3ccc(Cl)cc3c12 | 66.4% | – | 107% | 115% | 27.7% | 59% | -5.58% (active) | -40.5% (active) | -71.5% (active) | –
13 | CCCCCCCCCCCCCCCCCC1=NC(C)(CO)CO1 (configuration not stated) | 98.2% | – | 90.4% | 95.9% | 103% | 92.3% | 101% | 79.8% | – | 89.6%
14 | COC(=O)C1(NC(=O)CNC(=O)OCc2ccccc2)CCCC1 | 106% | – | 113% | – | 111% | 95.3% | 125% | 85.2% | – | 95.3%
15 | CC(=O)Nc1c(Cl)cc2c(c1Cl)Cc1cc([N+](=O)[O-])ccc1-2 | 88% | – | 94.9% | 69.6% | 81.3% | 77.9% | 103% | 53.3% | – | 74.5%
16 | O=C(O)C1C(c2ccccc2)c2ccccc2C(O)C1CO (configuration not stated) | 106% | – | 112% | 107% | 111% | 107% | 99.7% | 89.1% | – | –
17 | CC(=O)Nc1cc(C(c2ccccc2)c2ccccc2)cc(C(c2ccccc2)c2ccccc2)c1C | 60% | – | 81.7% | 8.81% (active) | 55.4% | 63.6% | 64.3% | 41.4% | – | –
18 | C[C@@H]1C[C@@H]([C@@H](CC2CC(=O)NC(=O)C2)OC(=O)CC(=O)c2ccccc2)C(=O)[C@@H](C)C1 | 13.9% | – | -19.5% (active) | 13.5% | 12.1% | 1.2% (active) | – | 9.2% (active) | – | 1.76% (active)
19 | CSc1nc(Nc2ccc(S(=O)(=O)Nc3ccon3)cc2)c(C#N)c(-c2ccc(Cl)cc2)n1 | 94.2% | – | 98.3% | 106% | 112% | 94.7% | 108% | 109% | 84.9% | –
20 | CCC(C)C1NC(=O)C(CCNCS(=O)(=O)O)NC(=O)C(NC(=O)C(CCNCS(=O)(=O)O)NC(=O)C(NC(=O)C(CCNCS(=O)(=O)O)NC(=O)CCCCC(C)C)C(C)O)CCNC(=O)C(C(C)O)NC(=O)C(CCNCS(=O)(=O)O)NC(=O)C(CCNCS(=O)(=O)O)NC(=O)C(C(C)CC)NC1=O (configuration not stated) | 66.6% | – | 70.3% | 46.8% | 48.8% | 93.1% | 1.57% (active) | 95.8% | 10.5% | –
21 | CC(C)CC1NC(=O)C(CCCN)NC(=O)C(C(C)C)NC(=O)C2CCCN2C(=O)C(Cc2ccccc2)NC(=O)C(CC(C)C)NC(=O)C(CCCN)NC(=O)C(C(C)C)NC(=O)C2CCCN2C(=O)C(Cc2ccccc2)NC1=O (configuration not stated) | -75.9% (active) | – | -65.5% (active) | -86.5% (active) | -73.2% (active) | -85.9% (active) | -90.2% (active) | -56.7% (active) | – | –
22 | O=C(/C=C/c1ccc(C(F)(F)F)cc1)c1ccc(Nc2nc(NCCO)nc(NCCO)n2)cc1 | 84.3% | – | 74.8% | 22.3% | 82.8% | 30.4% | 37.3% | 99.3% | – | –
23 | COc1ccc(-c2nc3sc4c(c3c(=O)[nH]2)CCCCCC4)cc1 | 80.7% | – | 74.4% | – | 33.2% | 80.1% | 35.4% | 73.2% | – | 50.3%
